High-throughput results from PubChem BioAssay.
Sampled rows, rich in hits. Any-hit rate of the full collection: about 2.2%.
Ba/F3 V617F tox: lowers viability of Ba/F3 cells expressing EpoR and JAK2V617F | actives 1.1% (n = 220,000) | inhibition, % at 5.6 µM | ATP luminescence | AID 1446;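 active = inhibition above the campaign mean plus 3 SD over all tested compounds, cut at about 24% in these data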;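 note: cytokine-independent growth of Ba/F3 cells driven by EpoR plus mutant JAK2; 0% = DMSO-treated cells and 100% = JAK inhibitor I control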
IEC-6 cytotox: IEC-6 cytotoxicity, counter-screen for KLF5 inhibitors | inhibition, % at 5 µM | actives 0.78% (n = 290,000) | luminescence viability; in the data active = inhibition above about 22%;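 note: 0% = plate median of test compound wells and 100% = cytotoxic reference compound wells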
aSyn UTR inh: 5' untranslated region of α-synuclein, MLPCN primary screen. actives 0.82% (n = 300,000). inhibition, % (tested at 7.5 µM). alpha-synuclein 5'UTR reporter, inhibitor activity; in the data active = inhibition above about 60%;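 note: H4 neuroglioblastoma cells stably carrying SNCA 5'UTR luciferase fusion; 0% = DMSO wells and 100% = positive control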
BaF3 parental: parental Ba/F3 viability inhibition as JAK2V617F counter-screen; CellTiter-Glo ATP luminescence; actives 1.1% (n = 220,000); AID 1486; inhibition, % at 5.6 µM;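 active = inhibition above a per-campaign cutoff, the mean inhibition of all tested compounds plus 3 SD, cut at about 27% in these data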;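 note: 0% = DMSO wells and 100% = JAK Inhibitor I control wells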
KLF5 inh: kruppel-like factor 5 inhibition; DLD-1 KLF5 promoter-luciferase reporter, luminescence; inhibition, % at 5 µM; actives 0.23% (n = 290,000);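 active = inhibition above a per-plate limit of that plate's mean compound inhibition plus 3 SD, cut at about 60% in these data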;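 note: 0% = DMSO wells and 100% = LY294002 at 200 µM; higher means less KLF5 promoter-driven luciferase light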
APP transl inh: APP translation inhibition; SH-SY5Y APP 5'UTR-luciferase reporter, luminescence; inhibition, % at 2 µM; actives 0.82% (n = 190,000); AID 1285;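 active = inhibition above a set limit, derived from the sample mean plus 3 SD, cut at about 45% in these data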
* = called active by the depositor; x = not tested or not shown.

SMILES	Ba/F3 V617F tox	IEC-6 cytotox	aSyn UTR inh	BaF3 parental	KLF5 inh	APP transl inh
CNC(=O)COC(=O)c1ccccc1C(=O)c1ccc(Cl)c([N+](=O)[O-])c1	4	-2	-19	4	-4	54*
C#CC[N+]1(CC#Cc2ccccc2)CCCCC1	46*	-8	8	59*	-26	14
N/C(=N\OC(=O)c1ccccc1Cl)c1ccccn1	11	11	84*	15	-23	-123
O=C(NCCO)c1cccc(S(=O)(=O)N2CCCCC2)c1	1	-5	4	94*	-21	-1
O=C(OCCN1C(=O)c2cccc3c(N4CCOCC4)ccc(c23)C1=O)c1ccc(Cl)cc1	-2	-4	53	4	-2	50*
O=C(NC(=S)NCc1cccnc1)c1ccc([N+](=O)[O-])cc1	-2	0	-22	2	-5	2
O=C(NCc1ccccn1)C(=O)NCc1ccccn1	-3	-1	-16	54*	-24	9
Cc1ccc(C(=O)NN=C2CCCC2)cc1C	x	x	8	x	x	x
Nc1c(C(=O)NC2CC2)sc2nc3c(c(-c4ccco4)c12)CC/C3=C/c1ccco1	-5	-19	x	1	13	51*
CCN(CC)c1ccc(/C=N/n2c(-c3ccccc3Br)n[nH]c2=S)cc1	3	2	78*	0	4	x
Cc1ccc(CNC(=O)c2cc3c(=O)n4ccccc4nc3n(Cc3ccco3)c2=N)cc1	x	x	-12	x	x	x
Cc1ccc(-c2nc(C#N)c(N3CCC(C(N)=O)CC3)o2)cc1	x	5	7	x	-26	x
Cc1ccc(S(=O)(=O)N2CCCC2CNC(=O)C(=O)Nc2ccc(F)cc2)cc1 (stereo unspecified)	x	x	-74	x	x	x
Cc1cc2nc(/N=C(\N)NC(=O)C(C)C)nc(C)c2cc1C	12	9	29	30*	-7	x
CCOC(=O)C1CCN(C(=O)CSc2nc3ncccc3[nH]2)CC1	x	6	-7	x	-33	x
Cc1onc(-c2c(F)cccc2Cl)c1C(=O)ONC(=O)c1ccco1	-5	-3	3	-4	-28	x
Cc1ccc(S(=O)(=O)Nc2ccccc2N(C)S(=O)(=O)c2ccc(C)cc2)cc1	x	x	9	x	x	x
CCCCCC(=O)Nc1ccc(C(=O)CN2C(=O)NC3(CCCCCC3)C2=O)cc1	x	x	31	x	x	x
COC(=O)c1ccc(NC(=O)Cn2c(-c3nonc3N)nc3ccccc32)cc1	-4	2	1	1	-22	12
O=S(=O)(c1ccc(Cl)cc1)N1CCN(Cc2ccc(O)c3ncccc23)CC1	0	2	77*	2	6	34
CC(=O)/C=C1\N(C)c2ccc(C)cc2C1(C)C	42*	-2	4	39*	-10	12
c1ccc2nc3c(cc2c1)CCCCC3	-5	-4	-34	-1	-21	x
COC(=O)c1cc(S(=O)(=O)NCc2ccc3c(c2)OCO3)cn1C	x	-1	-9	x	-18	x
Cc1ccc(CSc2nc3ccncc3[nH]2)cc1	4	7	73*	15	53	-148
Cc1sc2ncnc(NCC(C)(C)N3CCOCC3)c2c1C	21	5	17	37*	-8	9
SMILES	Ba/F3 V617F tox	IEC-6 cytotox	aSyn UTR inh	BaF3 parental	KLF5 inh	APP transl inh
CCOc1ccc(S(=O)(=O)N2CCN(C(=O)C3CCC3)CC2)cc1	x	x	-2	x	x	x
O=C(Nn1c(SCc2cccc([N+](=O)[O-])c2)nc2ccccc2c1=O)c1ccccc1	-2	0	-145	2	-13	-119
S=c1nc[nH]c2c1ncn2C1CCCO1 (stereo unspecified)	63*	78*	2	44*	8	x
Cc1c(C(C)(C)C)c(C=S)n2ccccc12	-2	5	4	3	6	70*
O=[N+]([O-])/C=C/c1cn(Cc2ccc(Cl)cc2)c2ccccc12	-4	2	65*	0	1	-8
CCNc1nc(NC(C)(C)C)nc(N2CCCC2)n1	-2	0	4	2	-35	-6
CCN1C(=O)c2ccc(C(=O)Nc3ccc(O)cc3C)cc2C1=O	x	6	12	x	5	x
CCc1ccc(/C(C)=N/NC(=O)c2ccccn2)cc1	-4	0	-35	6	-5	13
C[C@]12CC[C@@H]3c4ccc(OC(=O)c5ccccc5)cc4CC[C@H]3[C@@H]1CC[C@@H]2O	3	2	-12	4	-1	-14
CCOC(=O)c1cccc(N2C(N)=NC(N)=NC2(C)C)c1	73*	-1	-4	96*	9	6
Cc1oc2c(c1C(=O)O)C(=O)c1ccccc1C2=O	6	-14	-62	19	-11	-12
OCc1cn(-c2ccccc2)nc1-c1ccc(-c2nn(-c3ccccc3)cc2CO)cc1	3	3	25	3	-38	-10
Cc1cc(NC(=O)c2cccc(Br)c2)n[nH]1	x	x	-141	x	x	x
COc1ccc(S(=O)(=O)NCC(=O)N(CC(=O)NCC2CCCO2)Cc2ccc(F)cc2)cc1 (stereo unspecified)	x	6	0	x	-6	x
C[C@H](C(=O)CC(=O)OC(C)(C)C)[C@H](O)c1ccccc1	x	1	-43	x	-31	x
O=C(Cc1csc(Nc2nc(=S)[nH]c3ccccc23)n1)NCCCN1CCN(c2ccccc2F)CC1	0	0	92*	9	10	14
COc1ccc(N(Cc2cc3ccccc3[nH]c2=O)S(=O)(=O)c2ccc(OC)cc2)cc1	x	-1	-64	x	-7	x
O=C(CCCN1C(=O)/C(=C/c2ccccc2Cl)SC1=S)NNC(=O)c1ccccc1Cl	-4	-1	100*	0	27	41
CCCCNC(C(=O)Nc1cccc(S(=O)(=O)N2CCOCC2)c1)c1ccccc1 (stereo unspecified)	0	-6	3	36*	15	-4
CC1CN(S(=O)(=O)c2ccc(C(=O)Nc3nnc(-c4ccc5c(c4)CCCC5)o3)cc2)CC(C)O1 (stereo unspecified)	1	5	76*	7	-26	14
COCCN(C(=O)CSc1nnc(-c2ccccc2F)o1)c1c(N)n(CC(C)C)c(=O)[nH]c1=O	x	x	3	x	x	x
Cn1c(=O)c2c(nc(NCc3ccco3)n2C/C=C/c2ccccc2)n(C)c1=O	x	x	90*	x	x	x
O=C(Oc1c(CN2CCOCC2)cc(Cl)c2cccnc12)c1ccc(F)cc1	-2	0	65*	2	-22	37
NS(=O)(=O)c1ccc(NC(=O)COC(=O)c2cnc(Cl)c(Cl)c2)cc1	-2	-1	-9	3	1	x
COc1ccc(F)cc1CN1CCN(c2ncnc3scc(-c4ccccc4)c23)CC1	-1	2	98*	0	-9	x
